Most compounds without a hit are left out; they make up all but 19% or so of the library.
HT1080 IDH1KD tx: qHTS for induction of synthetic lethality in tumor cells producing 2HG: qHTS for the HT-1080-IDH1KD cell line; HT-1080 IDH1 knockdown viability, ATP luminescence, 48 h; Potency, µM (titrated, usually from 46.1 µM), most hits filed as cytotoxic; hit rate 2% among 360,000
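IDH1KD HT-1080 cells, 750/well, RPMI + 5% FBS; compound pinned after 2 h settling; 48 h, 37 °C; CellTiter-Glo luminescence; % activity normalised to DMSO and no-cell wells; curves fitted, classed by r2 and efficacy.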
TDP1 cell noCPT: qHTS for Inhibitors of human tyrosyl-DNA phosphodiesterase 1 (TDP1): qHTS in cells in absence of CPT; DT40 Tdp1-/- hTDP1 cells, no CPT, ATP luminescence, 48 h; Potency, µM (series often up to 46.2 µM), usual class: inhibitors; hit rate 15% among 420,000; note: nearly all actives have a fitted effect of over 55% in size
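Seeded 400 DT40-hTDP1 cells/well (vehicle DMSO, no 20 nM CPT); pinned compounds; ≥48 hr at 37 °C; CellTiter-Glo luminescence as viability measure.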
IL-1B inflam inh: qHTS for Inhibitors of Inflammasome Signaling: IL-1-beta AlphaLISA Primary Screen; activity change, % at 57.5 µM; THP-1 LPS/ATP IL-1B secretion, AlphaLISA, 16 h; active compounds read low; hit rate 4.7% among 360,000; in the data active = activity change below about -50%; inconclusive = mostly about -30% to -49%
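THP-1 cells pretreated 1 hr with compounds (up to 57.5 uM final), then stimulated with LPS (250 ng/mL final) plus ATP (1.25 mM final); secreted IL-1B measured by AlphaLISA after 16 hr, decreased signal indicating inhibition.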
HT1080NT lethal: qHTS for induction of synthetic lethality in tumor cells producing 2HG: qHTS for the HT-1080-NT fibrosarcoma cell line; HT-1080-NT fibrosarcoma viability, CellTiter-Glo ATP luminescence, 48 h; Potency, µM (titrated, usually from 46.1 µM), actives largely listed as cytotoxic; hit rate 1.6% among 360,000; AID 686970, 2013;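 note: NT is the 2HG producing partner of a matched IDH1 knockdown line; nearly all actives have a fitted effect of over 55% in size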
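Fibrosarcoma NT cells, 750 per well in 5% FBS RPMI, were exposed to compound for 48 hours. Viability: CellTiter-Glo luminescence.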
DT40 TDP1 CPT: qHTS for Inhibitors of human tyrosyl-DNA phosphodiesterase 1 (TDP1): qHTS in cells in presence of CPT; hit rate 12% among 420,000; Potency, µM (doses to about 46.2 µM), actives largely listed as inhibitors; chicken DT40 Tdp1-/-;hTDP1 cells + 20 nM CPT, ATP luminescence, 48 h; note: nearly all actives have a fitted effect of over 55% in size
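Chicken DT40 Tdp1-/- cells stably complemented with human TDP1 were seeded at 400 cells/well in medium containing 20 nM camptothecin, exposed to pin-transferred compounds, and grown at 37 °C for at least 48 hr. Viability was read as ATP luminescence.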
Numbers stand for hits; n = inactive; u = inconclusive; x = no result shown; [ ] = dose if it differs, or a comment. Unless noted, calls come from the whole dose curve; as a rule, active = well fitted curve in the direction sought with a large enough effect; inconclusive = small, poorly fitted or top-dose-only effect, or another doubt; inactive = no such curve, though single readings can be large; an effect the other way counts as inactive or inconclusive.

SMILES	HT1080 IDH1KD tx	TDP1 cell noCPT	IL-1B inflam inh	HT1080NT lethal	DT40 TDP1 CPT
COc1ccc(S(=O)(=O)N2CCCN(CC(=O)Nc3ccc(OC)cc3OC)CC2)cc1	x	12µM	x	x	u
COc1ccc(/C=C/C(=O)C2CC2)cc1COc1cccc(C)c1C	u	23.1µM	-62.3	u	u
Cc1c(C(=O)C(=O)N2c3ccc(F)cc3CCC2C)c2ccccc2n1C (configuration not stated)	2.3µM	2.6µM	n	3.3µM	2.6µM
COc1ccc(CC(=O)NCC(c2ccc(Cl)cc2)N2CCOCC2)cc1 (configuration not stated)	x	n	x	x	n
Cc1ccc(-c2nc3nc(C)cc(C)n3c2Nc2ccc3c(c2)OCCO3)cc1	x	n	x	x	u
Cc1cc(O)c(C(C)C)cc1C1(c2cc(C(C)C)c(O)cc2C)OC(=O)c2ccccc21	16µM	9.2µM	-99	8.2µM	15µM
O=S(=O)(Nc1cccc(-c2cn3ccsc3n2)c1)c1ccc(F)cc1	n	u	n	n	u
CCOC(=O)c1c(NC(=O)CSc2ncccn2)sc(C(=O)NC)c1C	n	u	n	n	u
COc1cccc(/C=N/N=C(\N)c2nonc2N)c1O	n	0.92µM	n	u	0.0065µM
C(=C\c1sc(Nc2ccccc2)n[n+]1-c1ccccc1)/c1ccccc1	n	8.2µM	-98	n	5.2µM
CCOC(=O)N1CCN(CC(=O)Nc2c(C(=O)OC)[nH]c3cc(C)ccc23)CC1	n	u	n	n	u
O=C(Nc1ccccc1)c1cc(C2CCCCN2C(=O)CCc2ccccc2)on1 (configuration not stated)	n	n	n	n	u
CC(=O)Oc1ccc2c(=O)c(/C=N/c3cc(=O)[nH]c(=S)[nH]3)coc2c1	n	n	n	n	n
CCc1ccc(-c2nc3cc(NC(=O)c4cc5ccccc5cc4OC)ccc3o2)cc1	x	13µM	x	x	u
CN1CCCC2(CCN(C(=O)c3cccn3C)CC2)C1	x	n	x	x	n
NC(=O)c1ccsc1NC(=O)COC(=O)COc1ccccc1[N+](=O)[O-]	n	n	n	n[9.24 µM]	n
CCCCn1nnnc1C(c1cc2ccccc2o1)N(C)Cc1ccc(Cl)cc1 (configuration not stated)	n	21µM	n	n	u
O=C(Oc1ccccc1)c1cccnc1Oc1ccccc1	n	n	n	n	n
CC(C)C(NC(=O)C(Cc1ccc(O)cc1)NC(=O)C(NC(=O)C(F)(F)F)C(C)C)C(=O)O (configuration not stated)	x	n	x	x	n
CC1(C(=O)Nc2ccc(Cl)c(Cl)c2)CCN1CCc1ccccc1 (configuration not stated)	n	u	n	n	u
CCOc1cc(CNC(=O)c2ccc(C)c(NC(=O)c3nsc4ccccc34)c2)ccc1OC	x	7.31µM	x	x	7.31µM
CCCCNC(=O)C1c2ccccc2OCC(=O)N1CCc1c[nH]c2ccccc12 (configuration not stated)	n	u	n	n	n
COc1ccc(-c2cc(C(=O)Oc3ccccc3)c3cc(C)ccc3n2)cc1	x	5.17µM	x	x	u
COC(=O)c1cc(=O)nc2sc(-c3cccs3)nn12	n	n	n	n[9.24 µM]	n
C=C(C)c1cccc(C(C)(C)NC(=O)N2CCN(C/C=C/c3ccccc3)CC2)c1	n	23µM	u	n	23µM
Cc1oc(-c2cccc(Br)c2)nc1CN1CCC(C(=O)NCCc2ccc(Cl)cc2)CC1	x	u	x	x	n
C[C@@H]1CN([C@H](C)CO)C(=O)CCCn2nncc2CO[C@H]1CN(C)C(=O)c1ccc2ccn(C)c2c1	n	n	n	n	n
C/C(=N\Nc1ccc(S(=O)(=O)N2CCCCC2)cn1)c1ccc(O)cc1	n	15µM	n	n	u
C[C@@H]1CN([C@H](C)CO)C(=O)CCCn2nncc2CO[C@H]1CN(C)Cc1ccc2cccnc2c1	n	n	n	n	n
